In PubChem BioAssay (EPA / NIEHS):
Inconclusive results are not listed. Activity calls are given as the source filed them. How the source made its calls: active means hit-call score of the fitted dose curve at least 0.9, where 1 is the maximum; inconclusive means response in the unintended direction; inactive means score below 0.9.

The molecules below were run against Muscarinic acetylcholine receptor M3 (Homo sapiens) (UniProt P20309) (assay: NVS_GPCR_hM3: NovaScreen (NVS) G Protein-Coupled Receptor Assay for human Muscarinic, M3 Receptor (AID 2283272)).
Experimental: NVS_GPCR_hM3 is a biochemical, single-readout assay that uses extracted gene-proteins from CHO in a cell-free assay. Measurements were taken 1 hour after chemical dosing in a 96-well plate.NVS_GPCR_hM3 is one of one assay component(s) measured or calculated from the NVS_GPCR_hM3 assay. It is designed to make measurements of radioligand binding, a form of binding reporter, as detected with scintillation counting signals by Filter-based radiodetection technology.Data from the assay component NVS_GPCR_hM3 was analyzed into 1 assay endpoint. This assay endpoint, NVS_GPCR_hM3, was analyzed in the positive analysis fitting direction relative to DMSO as the negative control and baseline of activity. Using a type of binding reporter, loss-of-signal activity can be used to understand changes in the binding as they relate to the gene CHRM3. Furthermore, this assay endpoint can be referred to as a primary readout, because the performed assay has only produced 1 assay endpoint. To generalize the intended target to other relatable targets, this assay endpoint is annotated to the gpcr intended target family, where the subfamily is rhodopsin-like receptor.
Binding assays used specific radioligands (tritiated, iodinated) with non-radioactive competitive displacement ligands in agonist or antagonist protocols (as indicated) and various reference compounds and inhibitors to titrate specific binding to receptors and transporters. Most enzyme assays (CYPs, kinases, phosphatases, proteases, HDACs) used recombinant protein and specific substrates (fluorescence mostly, some colorimetric and radioactive) and inhibitors, followed by a biochemical separation of substrate and product. All assays for the biochemical HTS were initially run in duplicate at a single concentration (10 uM for CYP450 assays and 25 uM for all others). […] Each assay was run with positive and negative controls, and concurrent controls on every plate. The follow-up (secondary) screen tested active chemical-pairs in concentration series, as well as a few additional assays not tested in the primary screen, some selected negative inactives, and several cases re-run in the concentration series for confirmatory purposes.

Chain of Muscarinic acetylcholine receptor M3 (Homo sapiens) (P20309 whole entry, looked up): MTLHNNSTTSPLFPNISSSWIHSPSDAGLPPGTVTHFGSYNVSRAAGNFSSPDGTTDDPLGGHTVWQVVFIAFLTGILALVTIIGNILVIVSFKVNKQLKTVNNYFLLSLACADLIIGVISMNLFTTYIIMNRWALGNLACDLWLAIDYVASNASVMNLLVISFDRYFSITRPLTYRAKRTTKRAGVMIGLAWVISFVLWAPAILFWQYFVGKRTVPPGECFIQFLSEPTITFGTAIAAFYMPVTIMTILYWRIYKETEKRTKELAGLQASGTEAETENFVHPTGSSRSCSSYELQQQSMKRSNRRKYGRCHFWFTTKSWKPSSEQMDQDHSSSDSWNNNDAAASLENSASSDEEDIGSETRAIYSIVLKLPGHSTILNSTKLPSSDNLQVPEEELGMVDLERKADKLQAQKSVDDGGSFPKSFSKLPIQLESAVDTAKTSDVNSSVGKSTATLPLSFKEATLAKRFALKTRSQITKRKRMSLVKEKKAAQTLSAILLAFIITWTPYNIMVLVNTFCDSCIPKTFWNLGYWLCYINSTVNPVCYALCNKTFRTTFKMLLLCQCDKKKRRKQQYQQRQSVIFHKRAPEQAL

SMILES	AC50	outcome
Clc1cc(Cl)c2c(c1)N=C1CCCCCN1C2	2.09 µM (active)	–
CCN(CC)C(=O)c1cc(S(=O)(=O)Cc2ccccc2)c(N2CCC(c3ccccc3)CC2)cc1N(CC)CCN(C)C	7.89 µM (active)	–
COc1cccc([C@H](O)C2CCN(CCc3ccc(F)cc3)CC2)c1OC	–	inactive
CCCCCCCCOC(=O)c1cc(O)c(O)c(O)c1	–	inactive
CN(C)C(=O)C1(N2CCCCC2)CCN(CC[C@@]2(c3ccc(Cl)c(Cl)c3)CN(C(=O)c3ccccc3)CCO2)CC1	9.78 µM (active)	–
NCc1cccc(C2CCN(C(=O)c3ccc(C#Cc4ccccc4F)o3)CC2)c1	0.929 µM (active)	–
O=C1c2ccccc2C(=O)N1CCc1noc(-c2ccc(CN3CCCCCC3)s2)n1	3.96 µM (active)	–
CCOC(=O)O[C@H](C)OC(=O)c1ccc2c(c1)cc(C(=O)NC1CCN(C(C)C)CC1)n2Cc1cc(-c2ccc(Cl)s2)on1	5.44 µM (active)	–
CCCCCCCCCCCC[N+](C)(C)C	3.43 µM (active)	–
COc1ccc2cc(S(=O)(=O)N[C@H](CC(=O)N[C@H](Cc3ccc(CN4[C@H](C)CCC[C@@H]4C)cc3)C(=O)N(C)C(C)C)c3ccc4c(c3)OCO4)ccc2c1	14.2 µM (active)	–
c1ccc(C[n+]2cccc3ccccc32)cc1	25 µM (active)	–
